Compounds with a hit are over-represented: about 2.9% of the library has one in this group of screens.
B2AR arrestin: qHTS assay of beta-arrestin-biased ligands of beta2-adrenergic receptor. Beta-2 adrenergic receptor (Homo sapiens), P07550. 330,000 compounds, 0.02% hits. beta-arrestin recruitment to beta2AR, cell-based reporter. Potency, µM (doses to about 46.1 µM), actives largely listed as activators; active = well fitted activation curve with a large enough effect; note: nearly all actives have a fitted effect of over 65% in size
TSHR antag: Antagonists of the Thyroid Stimulating Hormone Receptor: HTS campaign; 330,000 compounds, 0.2% hits; activity change, negative = inhibition, % at 11.5 µM; TSHR-expressing cells, TSH-stimulated cAMP HTRF, 2 h; active compounds read low; AID 504810, 2011; Thyrotropin receptor (Homo sapiens), P16473;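 active = activity change below a set negative limit, meaning inhibition stronger than a set level, cut at about -70% in these data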
Target sequence (P16473 whole entry, looked up): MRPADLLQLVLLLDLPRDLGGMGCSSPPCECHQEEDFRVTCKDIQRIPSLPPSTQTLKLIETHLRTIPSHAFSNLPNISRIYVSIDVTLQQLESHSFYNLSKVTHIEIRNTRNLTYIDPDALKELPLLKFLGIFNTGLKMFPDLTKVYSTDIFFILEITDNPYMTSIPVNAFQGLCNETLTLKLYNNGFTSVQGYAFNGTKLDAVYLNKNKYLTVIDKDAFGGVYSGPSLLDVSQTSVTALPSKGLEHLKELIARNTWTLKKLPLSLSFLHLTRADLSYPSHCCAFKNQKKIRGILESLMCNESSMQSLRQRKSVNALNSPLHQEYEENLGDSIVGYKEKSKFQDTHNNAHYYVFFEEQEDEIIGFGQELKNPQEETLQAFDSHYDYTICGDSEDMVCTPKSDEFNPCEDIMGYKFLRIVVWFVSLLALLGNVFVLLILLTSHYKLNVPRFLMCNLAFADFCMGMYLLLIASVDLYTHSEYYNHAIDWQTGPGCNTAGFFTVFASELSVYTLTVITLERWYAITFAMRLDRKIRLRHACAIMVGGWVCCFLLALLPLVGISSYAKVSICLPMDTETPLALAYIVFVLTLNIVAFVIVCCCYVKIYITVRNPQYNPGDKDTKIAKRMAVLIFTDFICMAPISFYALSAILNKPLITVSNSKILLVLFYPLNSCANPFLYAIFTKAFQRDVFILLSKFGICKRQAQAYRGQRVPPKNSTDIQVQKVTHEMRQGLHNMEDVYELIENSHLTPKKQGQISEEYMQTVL
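Inhibition of cAMP made by TSHR-expressing cells under TSH stimulation (4nM final, EC80; 2 h, 37 deg C) is quantified with a one-step lysis HTRF kit, anti-cAMP cryptate versus cAMP-d2.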
D3 ag: qHTS of D3 Dopamine Receptor Agonist: qHTS | 410,000 compounds, 0.58% hits | max activation, % | D(3) dopamine receptor (Homo sapiens), P35462 | AID 652048, 2013 | D3R DiscoveRx beta-arrestin cells, luminescence, 90 min; in the data active = max activation above about 30%
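Cells at 1500/well, incubated overnight, then treated with pinned compounds (dopamine as control) for 90 min at 37 degrees C. DiscoveRx reagent added for 30 - 60 minutes at room temperature; luminescence read.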
DRD3 antagonist: qHTS of D3 Dopamine Receptor Antagonist: qHTS; D(3) dopamine receptor (Homo sapiens), P35462; 360,000 compounds, 2.5% hits; D3R cells, DiscoveRx beta-arrestin luminescence, antagonist mode; active compounds read low; AID 652054, 2013; max response, negative = inhibition, %; in the data active = max response below about -50%
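Cells expressing the human receptor were seeded at 1500 cells/well, incubated overnight at 37 degrees C in 5% CO2, then exposed to library compounds with dopamine controls for 90 minutes at 37 degrees C before luminescent detection.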
A number is an active result.

Screening COc1ccc(CN2CC[C@H]3C=CCc4cccc(c43)C2)cc1 returned B2AR arrestin inactive, TSHR antag inactive, D3 ag inactive and DRD3 antagonist -103.
Screening CCCc1nc2ccc(Br)cn2c1Cc1ccccc1OC returned D3 ag 77.6 and DRD3 antagonist inactive.
For CCOc1ccc2c(c1)-c1c(ssc1=S)C(C)(C)N2 the results were B2AR arrestin inactive, TSHR antag inactive, D3 ag inactive and DRD3 antagonist -74.4.
COC(=O)c1ccccc1S(=O)(=O)N(CCCN1CCOCC1)Cc1cccs1 was read as B2AR arrestin inactive, TSHR antag inactive, D3 ag inactive and DRD3 antagonist inconclusive.
For Cc1ccc(-n2nc3c(=O)n(C(C)C(=O)NC4CC4)nc(C)c3c2C)cc1 (stereo not given) the results were B2AR arrestin inactive, TSHR antag -113.7, D3 ag inactive and DRD3 antagonist inactive.
Screening Cc1cccc(C)c1OCC(O)CN1CCN(c2ccccc2)CC1 (stereo not given) returned B2AR arrestin inactive, TSHR antag inactive, D3 ag 63.4 and DRD3 antagonist inactive.
For COc1cc(/C=C/CN2CCN(CCC(C)C)C(CCO)C2)ccc1O (stereo not given) the results were B2AR arrestin inactive, TSHR antag inactive, D3 ag inactive and DRD3 antagonist inactive.
`COc1ccc(Nc2sc(C(=O)c3ccc(Cl)cc3)c(N)c2C(=O)Nc2ccccc2OC)cc1` gave B2AR arrestin inactive, TSHR antag inactive, D3 ag inactive and DRD3 antagonist -60.5.
For O=S(=O)(c1ccc(Cl)cc1)c1nc(-c2ccccc2F)oc1NCCCN1CCOCC1 the results were B2AR arrestin inactive, TSHR antag inactive, D3 ag inactive and DRD3 antagonist -60.
COc1ccc(-c2ccc([C@H]3[C@H]4C=CC[C@@H](C)[C@@H]4C(=O)N3Cc3ccccc3)c(F)c2)cc1OC was read as B2AR arrestin inactive, TSHR antag inactive, D3 ag inactive and DRD3 antagonist inactive.
CNC(=O)C1Cc2c(-c3ccc(Cl)cc3)ccnc2O1 (stereo not given) was read as D3 ag inactive and DRD3 antagonist -57.3.
For OC(COc1ccc(Br)cc1)CN1CCOCC1 (stereo not given) the results were B2AR arrestin inactive, TSHR antag inactive, D3 ag inactive and DRD3 antagonist inactive.
For COCCNS(=O)(=O)c1ccc(C2CNC(=O)C2)cc1 (stereo not given) the results were B2AR arrestin inactive, TSHR antag inactive, D3 ag inactive and DRD3 antagonist inactive.
For CN1C(=O)/C(=C/c2cccc(Cl)c2)Sc2ccc(C(=O)N3CCCC3)cc21 the results were B2AR arrestin inactive, TSHR antag inactive, D3 ag 39 and DRD3 antagonist inactive.
`O=C(/C=C/c1ccccc1)c1ccccc1` gave B2AR arrestin inactive, TSHR antag inactive, D3 ag inactive and DRD3 antagonist inactive.
Screening COc1ccccc1N1CCN(CC(O)COc2c(OC)cccc2OC)CC1 (stereo not given) returned B2AR arrestin inactive, TSHR antag inactive, D3 ag inactive and DRD3 antagonist -98.8.
For O=c1c2ccccc2sn1-c1ccc(Cl)cc1Cl the results were D3 ag inactive and DRD3 antagonist inactive.
Screening COCCNC(=O)c1c(NC(=O)Cc2coc3cc(C)ccc23)sc2c1CCCC2 returned D3 ag inactive.
Screening CC1=NN(c2nc(C)cc(C)n2)C(=O)C1CCC(C)C (stereo not given) returned B2AR arrestin inactive, TSHR antag inactive, D3 ag inactive and DRD3 antagonist -60.

Source: PubChem
